# Test results as given in the supplement of paper PMC8728848.
# The full list was thinned out, with the strongest signals kept by preference.
# B1: RetS (Pseudomonas aeruginosa), Q9HUV7 (protein)
# chain: MVRLRIAIGLLVSFLLLLLGPMSPAVADDAGVSSVPLQTTATTPSANQNWRLLRDESAQLRIADVLQRKEQFRPLAKRSFIFPASPQAVWLQVQLPAQKVPSWLWIFAPRVQYLDYYLVQDGQLVRDQHTGESRPFQERPLPSRSYLFSLPVDGKPMTLYVRMTSNHPLMAWFDQIDEAGLVGLEKPAYAFGMLLGGMLLLLMYNLIRFAYSRSASSLWLAAVHAALAVCAAANLGLVAFWLPGLKFNQSLTADLGALGAAVSLLWFACSFFRGTAESRLNRLLQGEALLILAVGAIIAFTQQLWFSWLIYLLVILSSLSVPLIAAWHWYRGYQPARLIVAGMIVFNAGFMVFLPVLFGTKQLDPGWLVLGVFSFATLAGLVLSVSLTERQRLIQQLNLQQRTSEAAHTAELQTKAEFLAKISHEIRTPMNGVLGMTELLLGTPLSAKQRDYVQTIHSAGNELLTLINEILDISKLESGQIELDEVQFDLNALIEDCLDIFRVKAEQQRIELISFTQPQVPRVIGGDPTRLRQVVLSLLDNAFKQTEEGEILLVVALDDQGETPRLRIAVQDSGHPFDAKEREALLTAELHSGDFLSASKLGSHLGLIIARQLVRLMGGEFGIQSGSSQGTTLSLTLPLDPQQLENPTADLDGPLQGARLLVVDDNETCRKVLVQQCSGWGLNVSAVSSGKEALAQLRTKAHLREYFDVVLLDQDMPGMTGMQLAAKIKEDPNLNHDILLIMLTGISNAPSKIIARNAGIKRILAKPVAGYTLKATLADELAQRGVSGVTNYLQPAKEAQAPSLPSDFRILVAEDNSISTKVIRGMLNKLNLQPDTASNGQEALSAMKATQYDLVLMDCEMPVLDGFSATEQLRAWEAHEQRPHTPVVALTAHILSEHKERARLVGMDGHMAKPVELSQLRELIAYWVGERDRRRQGDALPS
# Legend:
# Assay in all cases: glycan array binding signal (z-score within array); higher = stronger binding
# Settings in all cases: glycan notation: IUPAC condensed, linker removed
# Fuc(a1-2)Gal = target: Fuc(a1-2)Gal
# Outline: (§1)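 From the Consortium for Functional Glycomics database, 3228 arrays were curated, keeping only those whose protein sequence was available. Binding is given as a within-array Z-score averaged across arrays sharing a protein sequence and across linkers. Negative Z-scores can be read as non-binding.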
# [1] = target: Fuc(a1-2)Gal(b1-4)GlcNAc(b1-3)[Fuc(a1-2)Gal(b1-4)GlcNAc(b1-6)]GalNAc
# Outline: as §1
# [2] = target: Fuc(a1-2)Gal(b1-4)[Fuc(a1-3)]GlcNAc(b1-3)GalNAc
# Outline: as §1
# [3] = target: Fuc(a1-2)[Gal(a1-3)]Gal(b1-3)GlcNAc(b1-2)Man(a1-3)[Fuc(a1-2)[Gal(a1-3)]Gal(b1-3)GlcNAc(b1-2)Man(a1-6)]Man(b1-4)GlcNAc(b1-4)[Fuc(a1-6)]GlcNAc
# Outline: as §1
# [4] = target: Fuc(a1-2)[GalNAc(a1-3)]Gal(b1-3)GalNAc(a1-3)[Fuc(a1-2)]Gal(b1-4)GlcNAc
# Outline: as §1
# [5] = target: Fuc(a1-3)[Gal(b1-4)]GlcNAc(b1-4)Gal(b1-4)[Fuc(a1-3)]GlcNAc(b1-4)Gal(b1-4)[Fuc(a1-3)]GlcNAc
# Outline: as §1
# [6] = target: Gal(a1-4)Gal(b1-3)GlcNAc(b1-2)Man(a1-3)[Gal(a1-4)Gal(b1-3)GlcNAc(b1-2)Man(a1-6)]Man(b1-4)GlcNAc(b1-4)GlcNAc
# Outline: as §1
# Gal(a1-4)Gal(b1-4)Glc = target: Gal(a1-4)Gal(b1-4)Glc
# Outline: as §1
# [7] = target: Gal(a1-4)Gal(b1-4)GlcNAc(b1-2)Man(a1-3)[Gal(a1-4)Gal(b1-4)GlcNAc(b1-2)Man(a1-6)]Man(b1-4)GlcNAc(b1-4)GlcNAc
# Outline: as §1
# [8] = target: Gal(b1-3)[Fuc(a1-4)]GlcNAc(b1-2)Man(a1-3)[Gal(b1-3)[Fuc(a1-4)]GlcNAc(b1-2)Man(a1-6)]Man(b1-4)GlcNAc(b1-4)[Fuc(a1-6)]GlcNAc
# Outline: as §1
# [9] = target: Gal(b1-3)[Fuc(a1-4)]GlcNAc(b1-3)Gal(b1-4)GlcNAc
# Outline: as §1
# Gal(b1-4)Gal = target: Gal(b1-4)Gal
# Outline: as §1
# [10] = target: Gal(b1-4)GlcNAc(b1-2)[Gal(b1-4)GlcNAc(b1-4)]Man(a1-3)[Gal(b1-4)GlcNAc(b1-2)[Gal(b1-4)GlcNAc(b1-6)]Man(a1-6)]Man(b1-4)GlcNAc(b1-4)GlcNAc
# Outline: as §1
# [11] = target: Gal(b1-4)GlcNAc(b1-3)[Gal(b1-4)GlcNAc(b1-6)]Gal(b1-4)GlcNAc
# Outline: as §1
# [12] = target: GalNAc(a1-3)Fuc(a1-2)Gal(b1-4)GlcNAc(b1-3)[GalNAc(a1-3)Fuc(a1-2)Gal(b1-4)GlcNAc(b1-6)]GalNAc
# Outline: as §1
# GalNAc(a1-3)GalNAc = target: GalNAc(a1-3)GalNAc
# Outline: as §1
# GalNAc(b1-3)Gal = target: GalNAc(b1-3)Gal
# Outline: as §1
# [13] = target: Glc(a1-4)Glc(a1-4)Glc(a1-4)Glc
# Outline: as §1
# [14] = target: Glc(a1-6)Glc(a1-6)Glc(a1-6)Glc
# Outline: as §1
# [15] = target: GlcNAc(a1-4)Gal(b1-4)GlcNAc(b1-3)Gal(b1-4)Glc
# Outline: as §1
# [16] = target: GlcNAc(a1-4)Gal(b1-4)GlcNAc(b1-3)Gal(b1-4)GlcNAc
# Outline: as §1
# [17] = target: GlcNAc(a1-4)Gal(b1-4)GlcNAc(b1-3)Gal(b1-4)[Fuc(a1-3)]GlcNAc(b1-3)Gal(b1-4)[Fuc(a1-3)]GlcNAc
# Outline: as §1
# [18] = target: GlcNAc(b1-2)Gal(b1-3)GalNAc
# Outline: as §1
# [19] = target: GlcNAc(b1-2)Man(a1-3)[GlcNAc(b1-2)Man(a1-6)]Man(b1-4)GlcNAc(b1-4)GlcNAc
# Outline: as §1
# [20] = target: GlcNAc(b1-2)[GlcNAc(b1-4)]Man(a1-3)[GlcNAc(b1-2)Man(a1-6)]Man(b1-4)GlcNAc(b1-4)GlcNAc
# Outline: as §1
# GlcNAc(b1-3)Gal(b1-4)Glc = target: GlcNAc(b1-3)Gal(b1-4)Glc
# Outline: as §1
# GlcNAc(b1-3)GalNAc = target: GlcNAc(b1-3)GalNAc
# Outline: as §1
# [21] = target: GlcNAc(b1-4)GlcNAc(b1-4)GlcNAc(b1-4)GlcNAc(b1-4)GlcNAc(b1-4)GlcNAc
# Outline: as §1
# Man(a1-2)Man(a1-3)Man = target: Man(a1-2)Man(a1-3)Man
# Outline: as §1
# [22] = target: Man(a1-2)Man(a1-3)[Man(a1-6)]Man(a1-6)[Man(a1-2)Man(a1-3)]Man(b1-4)GlcNAc(b1-4)GlcNAc
# Outline: as §1
# [23] = target: Neu5Ac(a2-3)Gal(b1-3)GlcNAc(b1-3)GalNAc
# Outline: as §1
# [24] = target: Neu5Ac(a2-3)Gal(b1-4)GlcNAc(b1-3)Gal(b1-4)GlcNAc(b1-3)Gal(b1-4)GlcNAc
# Outline: as §1
# [25] = target: Neu5Ac(a2-3)Gal(b1-4)GlcNAc(b1-6)[Gal(b1-3)]GalNAc
# Outline: as §1
# [26] = target: Neu5Ac(a2-3)Gal(b1-4)[Fuc(a1-3)]GlcNAc(b1-3)Gal
# Outline: as §1
# [27] = target: Neu5Ac(a2-3)Gal(b1-4)[Fuc(a1-3)]GlcNAc(b1-3)Gal(b1-4)GlcNAc
# Outline: as §1
# [28] = target: Neu5Ac(a2-3)Gal(b1-4)[Fuc(a1-3)]GlcNAc(b1-3)GalNAc
# Outline: as §1
# [29] = target: Neu5Ac(a2-3)Gal6S(b1-4)[Fuc(a1-3)]GlcNAc
# Outline: as §1
# [30] = target: Neu5Ac(a2-6)Gal(b1-4)GlcNAc6S
# Outline: as §1
# [31] = target: Neu5Ac(a2-8)Neu5Ac(a2-3)[GalNAc(b1-4)]Gal(b1-4)Glc
# Outline: as §1
# [32] = target: Neu5Ac(a2-8)Neu5Ac(a2-8)Neu5Ac(a2-3)[GalNAc(b1-4)]Gal(b1-4)Glc
# Outline: as §1
binder,measurement,setting,value
B1,glycan array binding signal (z-score),Fuc(a1-2)Gal,1.84
same,glycan array binding signal (z-score),[1],0.163
same,glycan array binding signal (z-score),[2],1.16
same,glycan array binding signal (z-score),[3],2.79
same,glycan array binding signal (z-score),[4],0.731
same,glycan array binding signal (z-score),[5],-0.414
same,glycan array binding signal (z-score),[6],5.23
same,glycan array binding signal (z-score),Gal(a1-4)Gal(b1-4)Glc,-0.16
same,glycan array binding signal (z-score),[7],3.05
same,glycan array binding signal (z-score),[8],-0.397
same,glycan array binding signal (z-score),[9],0.071
same,glycan array binding signal (z-score),Gal(b1-4)Gal,3.18
same,glycan array binding signal (z-score),[10],0.39
same,glycan array binding signal (z-score),[11],-1.17
same,glycan array binding signal (z-score),[12],1.02
same,glycan array binding signal (z-score),GalNAc(a1-3)GalNAc,-0.917
same,glycan array binding signal (z-score),GalNAc(b1-3)Gal,-0.593
same,glycan array binding signal (z-score),[13],-0.095
same,glycan array binding signal (z-score),[14],-0.394
same,glycan array binding signal (z-score),[15],0.236
same,glycan array binding signal (z-score),[16],6.62
same,glycan array binding signal (z-score),[17],4.27
same,glycan array binding signal (z-score),[18],-0.622
same,glycan array binding signal (z-score),[19],0.152
same,glycan array binding signal (z-score),[20],-0.599
same,glycan array binding signal (z-score),GlcNAc(b1-3)Gal(b1-4)Glc,2.75
same,glycan array binding signal (z-score),GlcNAc(b1-3)GalNAc,-0.143
same,glycan array binding signal (z-score),[21],0.22
same,glycan array binding signal (z-score),Man(a1-2)Man(a1-3)Man,-1.17
same,glycan array binding signal (z-score),[22],0.409
same,glycan array binding signal (z-score),[23],-0.17
same,glycan array binding signal (z-score),[24],0.517
same,glycan array binding signal (z-score),[25],-0.343
same,glycan array binding signal (z-score),[26],-0.075
same,glycan array binding signal (z-score),[27],1.76
same,glycan array binding signal (z-score),[28],3.56
same,glycan array binding signal (z-score),[29],-0.246
same,glycan array binding signal (z-score),[30],0.369
same,glycan array binding signal (z-score),[31],0.67
same,glycan array binding signal (z-score),[32],0.181
